Sampled rows, rich in hits. Any-hit rate of the full collection: about 2.5%.
L3MBTL1 inh-1 – inhibitors of human L3MBTL1. Q9Y468. AlphaScreen L3MBTL1–H3K9me1 peptide binding. Potency, µM (highest dose often 57.1 µM), inactives show at the top dose activity, negative = inhibition, actives largely listed as inhibitors. hit rate 0.66% among 230,000. AID 485360; further: on the % scale 0 is the no-effect control and ±100 the full control effect; nearly all actives have a fitted effect of over 60% in size
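AlphaScreen proximity signal between nickel-chelate acceptor and streptavidin donor beads (final 10 ug/mL) reports binding of 50 nM L3MBTL1 to 75 nM biotin-H3 K9me1 peptide; complex incubated with compounds 30 min at room temperature; cefsulodin titration as control.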
Pol kappa inh-1 – DNA polymerase kappa (human) inhibition; hit rate 0.53% among 400,000; AID 588579; purified Pol kappa, fluorescent DNA synthesis assay, 10 min; Potency, µM (top dose mostly 107 µM), inactives show top-dose activity, negative = inhibition, actives largely listed as inhibitors; Q9UBT6; further: on the % scale 0 is the no-effect control and ±100 the full control effect
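Kinetic fluorescence screen: compound preincubated 15 min RT with 10 nM enzyme; 50 nM substrate (final) initiates; reads at 0/10 min.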
POLB inh – DNA polymerase beta (human) inhibition; Pol beta primer extension/strand displacement, fluorescence kinetic; Potency, µM (series often up to 114 µM), for inactives: at the top dose activity change, negative = inhibition, actives largely listed as inhibitors; hit rate 1.3% among 340,000; AID 485314; further: on the % scale 0 is the no-effect control and ±100 the full control effect
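Curves were derived by four-parameter Hill fits of normalized qHTS data. The kinetic fluorescent primer-extension read was taken at 0 and 10 min after 50 nM substrate, following a 15 min room-temperature preincubation of 10 nM enzyme with compounds.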
APEX1 inh – blocks human APE1 abasic DNA cleavage; hit rate 0.35% among 350,000; recombinant APE1, TAMRA/BHQ-2 abasic DNA cleavage fluorescence; Potency, µM (doses to about 65.8 µM), without a hit: at the highest dose activity change, negative = inhibition, usual class: inhibitors;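 further: plate controls were vehicle for no effect and reference inhibitor for full effect; nearly all actives have a fitted effect of over 55% in size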
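Incision of a quenched TAMRA/BHQ-2 THF abasic-site duplex (50 nM) by 0.75 nM APE1, after 15 min compound preincubation, measured as fluorescence increase over three 60 s reads. Values normalized to buffer, DMSO and NSC13755 control wells.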
Pol iota inh – DNA polymerase iota (human) inhibition; Q9UNA4; Pol iota fluorescent replication assay, 10 min; Potency, µM (top dose mostly 115 µM), for the others: at the top dose activity, negative = inhibition, most hits filed as inhibitors; hit rate 1% among 390,000; AID 588590
Target sequence (Q9UNA4 whole entry, looked up): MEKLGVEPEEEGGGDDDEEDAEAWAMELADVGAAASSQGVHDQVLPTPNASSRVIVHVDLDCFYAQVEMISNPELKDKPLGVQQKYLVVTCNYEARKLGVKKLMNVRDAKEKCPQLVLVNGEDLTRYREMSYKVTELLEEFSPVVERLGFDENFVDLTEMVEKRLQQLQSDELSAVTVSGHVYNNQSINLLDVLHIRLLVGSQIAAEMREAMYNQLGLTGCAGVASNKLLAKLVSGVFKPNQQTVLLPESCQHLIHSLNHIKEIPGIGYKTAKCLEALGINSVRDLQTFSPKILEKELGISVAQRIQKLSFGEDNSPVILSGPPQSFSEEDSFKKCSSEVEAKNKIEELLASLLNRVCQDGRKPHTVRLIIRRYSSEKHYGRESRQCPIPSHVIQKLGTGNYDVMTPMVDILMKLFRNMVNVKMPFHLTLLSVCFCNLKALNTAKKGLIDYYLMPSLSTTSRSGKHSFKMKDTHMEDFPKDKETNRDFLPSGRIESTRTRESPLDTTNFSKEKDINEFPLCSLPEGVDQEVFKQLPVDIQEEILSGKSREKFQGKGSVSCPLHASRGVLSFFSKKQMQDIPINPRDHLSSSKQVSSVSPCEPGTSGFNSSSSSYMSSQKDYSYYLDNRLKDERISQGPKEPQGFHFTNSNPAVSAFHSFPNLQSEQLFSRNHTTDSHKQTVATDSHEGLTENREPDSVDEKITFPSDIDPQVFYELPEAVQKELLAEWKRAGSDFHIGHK
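Pol iota at 10 nM preincubated 15 min with compounds at room temperature; reaction started with fluorescent substrate, 50 nM final. Fluorescence read kinetically at 0 and 10 min; buffer-only wells as negative control.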
Pol eta inh-1 – DNA polymerase eta (human) inhibition | Potency, µM (doses to about 114 µM), inactives show top-dose activity change, negative = inhibition, actives largely listed as inhibitors | hit rate 1.2% among 390,000 | Q9Y253 | recombinant Pol eta, fluorescent DNA replication assay; further: on the % scale 0 is the no-effect control and ±100 the full control effect
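Pol eta at 10 nM preincubated with compounds 15 min at room temperature; reaction started with fluorescent substrate (50 nM final) and read kinetically at 0 and 10 min.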
L3MBTL1 inh-2 – validation of human L3MBTL1 methyl-lysine binding inhibitors | hit rate 91% among 500 | L3MBTL1 methyl-lysine binding inhibition, biochemical qHTS | Potency, µM, hits mostly inhibitors | shares compounds with L3MBTL1 inh-1; further: nearly all actives have a fitted effect of over 70% in size
AlphaScreen ctr2 – counter-screen for L3MBTL1 inhibitors: AlphaScreen signal interference. 500 tested, under 10 active. AlphaScreen counterscreen, signal inhibition. shares compounds with L3MBTL1 inh-1. Potency, µM (titrated, usually from 57.1 µM), inactives show top-dose activity change, negative = inhibition, actives largely listed as inhibitors; further: 0% is about no effect
TbPGK inh – blocks T. brucei phosphoglycerate kinase | shares compounds with Pol kappa inh-1 | TbPGK coupled GAPDH assay, Kinase-Glo luminescence | Potency, µM (top dose mostly 57.5 µM), without a hit: at the top dose activity change, negative = inhibition, hits mostly inhibitors | hit rate 79% among 500 | AID 686980; further: on the % scale 0 is the no-effect control and ±100 the full control effect; nearly all actives have a fitted effect of over 65% in size
Pol iota confirm – Confirm cherry-picked inhibitors of human polymerase iota. shares compounds with Pol kappa inh-1. Pol iota primer extension, TAMRA/BHQ fluorescence. Potency, µM, most hits filed as inhibitors. hit rate 77% among 1,500
Pol kappa inh-2 – Pol kappa (human) inhibition, cherry-pick confirmation; shares compounds with Pol eta inh-1; purified Pol-kappa, fluorescent strand-displacement substrate; Potency, µM, hits mostly inhibitors; hit rate 76% among 920; AID 720501
Pol eta inh-2 – Pol eta (human) inhibition, cherry-pick confirmation. AID 720502. Pol eta primer extension, TAMRA/BHQ fluorescence, 10 min. hit rate 64% among 2,600. shares compounds with Pol eta inh-1. Potency, µM, actives largely listed as inhibitors
Active calls of the source: *; u = inconclusive; x = no result shown; [ ] = another dose, or the depositor's remark. The call rests on the fitted dose curve; in most records, active means well fitted curve in the direction sought with a large enough effect; inconclusive means small, poorly fitted or top-dose-only effect, or another doubt; inactive means no such curve, though single readings can be large; an effect the other way counts as inactive or inconclusive. Potency means the concentration at half of the fitted maximal effect.

SMILES | L3MBTL1 inh-1 | Pol kappa inh-1 | POLB inh | APEX1 inh | Pol iota inh | Pol eta inh-1 | L3MBTL1 inh-2 | AlphaScreen ctr2 | Pol eta inh-2 | others
O=C(O)c1cc(-c2ccco2)nc2ccccc12 | 22µM* | 28µM* | 18µM* | 25µM* | 13µM* | 7.1µM* | 3* | -5% | x
CC1=NOC(=O)/C1=C\c1ccc(-c2ccccc2Br)o1 | x | u | 22µM* | -7% | u | 20µM* | x | x | 48* | Pol iota confirm=75*
CC(=O)Nc1sc2c(c1-c1nc3ccccc3s1)CCCNC2 | x | x | x | x | x | x | x | x | x | Pol iota confirm=u
Fc1cccc(CCN2CCNC[C@@H]2Cc2ccccc2)c1 | x | -8% | x | x | u | 11% | x | x | x | TbPGK inh=u
COCCN(C(=O)COC(=O)c1cc2c(s1)CCC2)c1c(N)n(Cc2ccccc2)c(=O)[nH]c1=O | 2.5µM* | 4.5µM* | x | 0.75µM* | 3.2µM* | 0.71µM* | 0.84* | -2% | 2.1* | TbPGK inh=0.82µM*;Pol iota confirm=1.9*
CCC1=C[C@@H]2CN(C1)Cc1c([nH]c3ccccc13)[C@@](C(=O)OC)(c1cc3c(cc1OC)N(C)[C@@H]1[C@@](O)(C(=O)OC)[C@H](OC(C)=O)[C@]4(CC)C=CCN5CC[C@]31[C@@H]54)C2 | x | 4%[19.4 µM] | x | x | x | x | x | x | x
COc1cc(/C=N/Nc2ccccc2[N+](=O)[O-])cc(OC)c1O | u | 5% | 2% | -8% | 60% | -10% | x | x | x
COc1cc(-c2cc(=O)c3c(C)cc(O)cc3o2)cc(OC)c1OC | x | -6% | x | x | 15% | u | x | x | x
O=C(COc1ccccc1[N+](=O)[O-])N/N=C/C=C/c1ccco1 | -30% | -36% | u | 0% | u | u | x | x | x
COc1cccc(CNC(=O)CN2c3cccc4cccc(c34)S2(=O)=O)c1 | 32µM* | u | x | u | 45µM* | 14µM* | 27* | 7% | u
O=C1NC(=O)/C(=C\c2ccc(O)cc2O)S1 | 4µM* | 11µM* | 1.6µM* | 4µM* | u | 2.8µM* | 1.7* | u | 27* | Pol iota confirm=30*
Cc1nc(N)sc1-c1csc(Nc2cccc(C(=O)O)c2)n1 | 22µM* | 25µM* | u | 19% | 11µM* | 40µM* | 21* | 4% | 48* | Pol kappa inh-2=12*
COC(=O)COc1ccc(C2Nc3c(Cl)ccc(C(=O)O)c3C3C=CCC32)cc1 (stereo not drawn) | 20µM* | u | u | u | u | 28µM* | 17* | 4% | 48*
COC(=O)C1=COC(OC2OC(CO)C(O)C(O)C2O)C2C1C=CC2(O)CO (stereo not drawn) | x | 35µM* | 20µM* | 7.9µM* | 40µM* | 18µM* | x | x | 27* | TbPGK inh=8.2µM*;Pol iota confirm=34*
Clc1ccccc1Nc1nnc(-c2ccncc2)s1 | -4% | -1% | 0% | 6% | 5% | 4% | x | x | x | TbPGK inh=15µM*
O=C1NC(=O)/C(=C/c2cc3c(cc2Br)OCO3)S1 | x | 0% | -18% | 37% | u | -12% | x | x | x
O=C(O)/C=C\C(=O)Nc1ccc(N2CCN(c3ccc(Cl)c(Cl)c3)CC2)cc1 | 25µM* | -7% | -9% | -5% | -7% | -4% | 13* | u | x
COc1ccccc1NC(=O)Nc1ccnn1C1CCN(C(=O)c2ccccn2)CC1 | x | 7% | 19% | 3% | 25% | u | x | x | x
CCc1ccc(NC(=O)c2cc(C(C)=O)n3ccccc23)cc1 | x | -31% | -13% | x | u | -10% | x | x | x

Bioassay records (PubChem)
